These entries were drawn from the full list.
aSyn UTR act – Activators via SNCA 5'UTR binding, MLPCN; AID 1814; activity score, % (tested at 7.5 µM), hits read low; 300,000 tested, 7.1% active; alpha-synuclein 5'UTR reporter, activators screen; in the data active means activity score below about -60%
A number is an active result; - = inactive.

SMILES | aSyn UTR act
c1ccc(-c2ccc(-c3ccncn3)cc2)cc1 | -78.0
c1ccc(CSc2nnc(-c3ccco3)n2Cc2ccco2)cc1 | -106.8
O=C(CSc1ccc(F)cc1)Nc1ccc(C2SCCS2)cc1 | -155.0
CC(=O)Nc1sc(C)c(C)c1C(=O)OCC(=O)N(CC(C)C)c1c(N)n(Cc2ccccc2)c(=O)[nH]c1=O | -
COc1ccc(C(=O)NCc2cc3ccccc3n2C)cc1 | -92.4
C/C(=N\NC(=O)c1cc(-c2cccnc2)nc2ccccc12)c1ccc(O)cc1O | -
CCCc1cc(C(=O)Nc2ccc(F)cc2F)no1 | -116.0
CCc1ccc(NC(=O)c2cc(CC(C)C)on2)cc1 | -120.5
COc1ccccc1NC(=O)C(C/C=C(\C)Cl)C(C)=O (stereo unspecified) | -73
COc1ccc(/C=N/Nc2nncc3ccccc23)c(OC)c1 | -159.5
COc1ccc(N=c2oc3ccccc3cc2C(=O)Nc2ccccn2)cc1OC | -107
COc1ccc2c(c1)OC/C(=C/c1cccs1)C2=O | -151
C/C(=N\NC(=O)C(C)Oc1ccc([N+](=O)[O-])cc1)c1ccccn1 (stereo unspecified) | -
Cc1cccc(-c2cnn(-c3cccc([N+](=O)[O-])c3)c2N)c1 | -75.3
OC(CNCCc1ccccc1)COc1ccc(OCC(O)CNCCc2ccccc2)cc1 (stereo unspecified) | -
O=C(O)C(=O)/C(=C\c1ccc([N+](=O)[O-])cc1)c1ccc2ccccc2n1 | -88
N#CCc1nc(CSc2nc3ccccc3o2)cs1 | -134
COc1cccc(-c2nnc(NC(=O)C(C)C)o2)c1 | -67
CC(C)(C)c1ccc(-c2csc(NC(=O)CN3C(=O)NC4(CCCCC4)C3=O)n2)cc1 | -79
Cc1ccccc1NC(=O)Nc1nc2ccc(S(C)(=O)=O)cc2s1 | -85.3
O=C(Nc1nnc(SCc2ccc(F)cc2)s1)c1ccc2ncsc2c1 | -99.6
Cc1ccc(NCCC(=O)c2cccs2)cc1Cl | -87
Cc1csc2nc(CSc3ccc(Cl)cc3)cn12 | -102.9
c1cn2cc(CSC3CCCCC3)nc2s1 | -130.4
Cc1ccc(O)c(NC(=O)c2ccco2)c1 | -66
SMILES | aSyn UTR act
Cc1ccccc1C(=O)Nc1nnc(S(=O)(=O)N(C)Cc2ccco2)s1 | -72
Clc1ccc(-c2ccc(SCc3ccccn3)nn2)cc1 | -141
Cc1cc(SC(C)C(=O)NCC(=O)Nc2ccc(F)c(F)c2F)nc2ccccc12 (stereo unspecified) | -
O=c1[nH]cnc(O)c1N=Nc1ccccc1 | -70.5
Cc1ccc(NC(=O)c2cc(C)n(-c3ccccc3)c2C)cc1 | -
O=C(Nc1sc(-c2ccccc2)cc1C(=O)O)c1ccccc1 | -99.5
O=C(NC1CCCCC1)Oc1cc2oc(=O)sc2cc1Br | -
Cc1ccc(N2C(=O)c3ccc(N)cc3C2=O)cc1 | -181.8
CCCCOc1ccc(C2CCC(C(C)=O)C(C)C2)cc1 (stereo unspecified) | -169.3
CC(=O)CCC(=O)NCCc1ccccc1F | -63.5
COc1cc(/C=C/C(=O)c2ccc([N+](=O)[O-])o2)ccc1O | -
COC(=O)c1c(NC(=O)c2nc3ccccc3s2)sc2c1CC(C)(C)NC2(C)C | -
Cc1ccc(C(=O)COc2ccccc2N2C(=O)c3ccccc3C2=O)cc1 | -127
COC(=O)c1cccc(NC(=S)Nc2cccc(Cl)c2Cl)c1 | -69.3
C/C(=N\N=C(/C)c1cccc(N)c1)c1cccc(N)c1 | -111
Cc1ccc(N/N=C/c2ccncc2)cc1 | -120.4
CC(C)COc1ccc(C(=O)Nc2ccc(SC(F)F)cc2)cc1 | -90
CCN1CCN(Cc2ccc(NC(=O)c3ccc(C)c(/C=C/c4cnc(Nc5cc(N6CCNCC6)nc(C)n5)cn4)c3)cc2C(F)(F)F)CC1 | -
Cc1csc(Nc2ccc(Cl)cc2)n1 | -112.6
Cc1cc(NC(=O)COc2ccccc2)ccc1Cl | -96
O=C(COc1ccc(Br)cc1Cl)NC1CCCCC1 | -162
O=C(c1nc2ccccc2[nH]1)c1ccccc1[N+](=O)[O-] | -74
Cc1cc(C(=O)N/N=C/c2cc(N=Nc3ccccc3)ccc2O)n[nH]1 | -
CCOc1ccc(-c2csc3nc[nH]c(=O)c23)cc1 | -154
O=C(CSc1ncnc2ccccc12)c1cccs1 | -137
SMILES | aSyn UTR act
O=C(Nc1ccccn1)Nc1ccccc1Cl | -131
CCn1cnc2cc(NCc3ccc(Cl)cc3)ccc21 | -111.0
C(=N\Nc1ccccc1)/c1ccc(N2CCOCC2)cc1 | -154
O=C(N/N=C/c1ccc([N+](=O)[O-])o1)c1ccc2c(c1)OCO2 | -
CCc1ccc(CNc2ccc3c(c2)ncn3C)cc1 | -156.1
Cc1ccc(Nc2ncccc2C(N)=O)cc1[N+](=O)[O-] | -201.0
COc1ccc2sc3c(=O)[nH]c4ccccc4c3c2c1 | -
CN(Cc1ccc(F)cc1)C(=O)CCc1nnc(-c2ccccc2)o1 | -91
COc1cccc(-c2nn(C)c3sc(C(=O)Nc4ccc5c(c4)OCCO5)cc23)c1 | -100.9

From PubChem
